Data as given in the supplement of paper PMC11417369.
In all, about 25,000 sequences were measured (“ln(normalized median fluorescence intensity)”: median about 9.3, highest 2% from about 10 on). What follows is part of a selection rich in the highest values, with near analogues and random picks from the rest.

Test system: PF3D7_0420300 AP2 domain 1 (GST-tagged)
Assay: gcPBM binding intensity (ln(normalized median fluorescence intensity)); higher = stronger DNA binding
Procedure, shortened: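 GST-tagged P. falciparum DNA-binding domains produced in E. coli were incubated for 1 h on an Agilent 4 × 180k array of primer-extended double-stranded 36-bp intergenic genomic probes with negative controls. Binding intensity is the highest Masliner-normalised natural-log median intensity across replicate spots of either probe orientation, with bound protein detected by Alexa488 anti-GST antibody at 488 nm.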

| Sequence | gcPBM binding intensity (ln) |
| --- | --- |
| AAGGATCACCCACAAACACACATATATATATATATA [CACACA_site559] | 9.76 |
| AAAGAAAAAAAAAACACACACACACGCATTCAATAT [CACACA_site6169] | 10.1 |
| AAAAAAAAAAAAAAAACACACATACACCCAGACACA [CACACA_site5807] | 9.6 |
| TATATAGTAATATATACACACACTTGTCTTGTAAAA [CACACA_site990] | 9.56 |
| GCTAGTTTTTTTTGGCGTACAGTACCGGTTTACTTT [XGTACX_site2606] | 9.42 |
| TGCAAAAAATTCCACACACACACACCCATATAAATA [CACACA_site1230] | 10 |
| TTTGTGATATTATATTGTACCCTATATTTATTATAA [XGTACX_site4240] | 9.56 |
| AAAAAAAAAAAAAACACACACACACCCATACACATA [CACACA_site2860] | 10.1 |
| ATTTACATAATAAAATGTACATTTATAAATATTATA [XGTACX_site1901] | 9.13 |
| TTATAATCAATGAATACACACATATATTTAATTAAT [CACACA_site3613] | 9.47 |
| TATCCATATTTGTTCACACACACACCCATTTATATA [CACACA_site3571] | 10.2 |
| TATGCACCCAGACACACACACACAACTAAAAAATAA [CACACA_site2567] | 9.96 |
| AAAAAAAAAAGACACACACACATATTTATTTATATA [CACACA_site6484] | 9.93 |
| AAAACAAACAGACACACACACATATTTATATTTATA [CACACA_site7681] | 10.1 |
| ATACATATATATAGGTGTACATATAATATATATATA [XGTACX_site2228] | 9.35 |
| CATACATACATACATACACACATACAGATATATATA [CACACA_site4890] | 9.84 |
| TACATATTTTTCTTTTCACACATGGAAAAAAAAGGT [CACACA_site5146] | 9.11 |
| TAAAAAATATAAACTGCACACACAAAAAAAAAAGAG [CACACA_site8379] | 10.2 |
| AAAAAAAACGGACACACACACATTCAATATAAAACA [CACACA_site4189] | 10.2 |

| Sequence | gcPBM binding intensity (ln) |
| --- | --- |
| AAAAAACAGACATACACACACACACCCATATATATA [CACACA_site3392] | 10.2 |
| CATATAAAAAATATGGTGCAGTTTTTTTTTTTTTTT | 9.1 |
| AAAAACAAAAAAGAAGCACACATATATATATATATA [CACACA_site8779] | 9.6 |
| CTTAAATTTTTAAATACACACATACACCCATACACA [CACACA_site4461] | 9.64 |
| TATATATATATAGGTTGTACATTTTGATGTTTACGT [XGTACX_site5503] | 9.42 |
| CACAAAAAGAAACACACACACATATATATATATATA [CACACA_site999] | 9.73 |
| AATTAACAAAAACACACACACACACCGACAAAAAAA [CACACA_site4444] | 10.3 |
| TTTCTTAAAATGTTATGTACATATTTCGTTTCAAAG [XGTACX_site6102] | 9.01 |
| TATTTTAATTTTTGTTGTACGCAAATGTGAGGGCAT [XGTACX_site4663] | 9.17 |
| GCATACATCAAGCACACACACACACGCACACGCACA [CACACA_site6311] | 10.3 |
| TATAAAAGGAAACACACACACATATATATATATATA [CACACA_site939] | 9.74 |
| AAAAAAAAAAAAAAAAAAAAACACCCAAAAAAATAT [XGTACX_negctrl_site210] | 9.62 |
| TATAATAGTTCATAGGTGCAATATAATAAATTTATA [GTGCAC_site9573] | 9.13 |
| TGAAAAAAGAAAAATACACACATATAATATAATATA [CACACA_site2255] | 9.7 |
| TCAAAAATAAAGATCACACATATATATATATATATA [CACACA_site4381] | 9.2 |
| TAAATAAATACATACACACACATACCTATATTTATA [CACACA_site7466] | 9.93 |
| CCATTTTTTTTATACGCACACGTCATACTTTTAAAA [CACACA_site4988] | 9.46 |
| CATATATAAAAAAACACACACATATATATATATATA [CACACA_site1195] | 9.63 |
| TTTGTCATTTTATTATGTACTCAGCATATAGGGGGG [XGTACX_site505] | 10.5 |

| Sequence | gcPBM binding intensity (ln) |
| --- | --- |
| TACTTACCAAAATACACACACACACTAGATATATAA [CACACA_site5096] | 10.3 |
| TTGATTTATATTTAATGTACATTTTTACAGAAAATT [XGTACX_site2747] | 8.93 |
| GCATATTTTATAATTTTACACACCATATAAAATAAT [CACACA_site8904] | 9.51 |
| ATTTAATACAAATACACACACAAATAAATACAGATA [CACACA_site5956] | 10.2 |
| AATAAAATAAAATACACACATACATACATACAAATG [CACACA_site2438] | 10.2 |
| TAAACAGACATACATACACACATACATACAGACATA [CACACA_site6997] | 9.88 |
| TATATATTAAAACACACACACATATATATATATATA [CACACA_site3787] | 9.67 |
| TTCTTAAATGTAAATGTATATGTATTAAAAAGAGAA [TGCATGCA_negctrl_site597] | 9.1 |
| CACAGATAAATTAACACACACACACGGATATTTATA [CACACA_site7788] | 10.2 |
| CCTAAATAATATCTATCACACACGCATATATACATA [CACACA_site8838] | 9.56 |
| CACACCCACCAACACACACACAAAAAAAAAAAGAAA [CACACA_site500] | 9.59 |
| TTTTCCCTTACAGAAAAAAAAAAATTCCTAACCCCG [CACACA_negctrl_site650] | 9.03 |
| CACATACATATATACACACACAAAATAATAAAATAA [CACACA_site2308] | 10 |
| TATTAATATATAGTAGTGCAATAAAGATATACTGAA | 9.39 |
| ATAAAATTTTATATGGGTACATAATATAATATATAT [XGTACX_site8160] | 9.21 |
| AAATTTTTTAATTTTTCTCATTTAATTTAAAAATTA [GTGCAC_negctrl_site155] | 8.88 |
| AAATGAATAAATAGGTCACACACAAATATATATAAA [CACACA_site8764] | 9.91 |
| AGGCTCATTTTTTTTAGTACATCAAAAAAAAAAAAA [TGCATGCA_negctrl_site591] | 8.7 |
| AAATTTGGCAAACACACACACACACCCACACCCACA [CACACA_site8095] | 10.2 |
